# PubChem BioAssay (Tox21)
# Several values for one entry are separate records, joined by “and”; a condition that tells them apart may be missing. Equal entries are not always repeated. Unmarked numbers belong to inactive results. Results filed as inconclusive are left out. Entries that show only a call come without a potency. Activity calls are given as the source filed them. Unless noted, calls come from the whole dose curve.
# What was measured:
# [1] = Nuclear factor erythroid 2-related factor 2/antioxidant responsive element (Nrf2/ARE) small molecule agonists: qHTS cell viability counter screen in human keratinocytes (AID 1919968; active = well fitted curve in the direction sought with a large enough effect in the repeat runs; an effect the other way counts as inactive or inconclusive; note: nearly all actives have a fitted effect of over 55% in size)
# In short: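 In human HaCaT keratinocytes stably expressing an ARE-driven luciferase, compound exposure lasted 23 h at 37 C under 5% CO2. Viable cells are quantified with a protease-based fluorogenic reagent (CellTiter-Fluor) read 1 h after addition.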
# [2] = Nuclear factor erythroid 2-related factor 2/antioxidant responsive element (Nrf2/ARE) small molecule agonists: luciferase reporter gene qHTS assay in human keratinocytes (AID 1919969); note: nearly all actives have a fitted effect of over 35% in size; note: potency is the fitted concentration of half-maximal effect
# [3] = biological target: Gonadotropin-releasing hormone receptor (Homo sapiens) (UniProt P30968); assay: Human gonadotropin-releasing hormone receptor (GnRHR) small molecule agonists, calcium flux assay in GnRHR-HEK293 cells (AID 1920063); note: nearly all actives have a fitted effect of over 35% in size
# Gonadotropin-releasing hormone receptor (Homo sapiens), sequence (P30968 whole entry, looked up): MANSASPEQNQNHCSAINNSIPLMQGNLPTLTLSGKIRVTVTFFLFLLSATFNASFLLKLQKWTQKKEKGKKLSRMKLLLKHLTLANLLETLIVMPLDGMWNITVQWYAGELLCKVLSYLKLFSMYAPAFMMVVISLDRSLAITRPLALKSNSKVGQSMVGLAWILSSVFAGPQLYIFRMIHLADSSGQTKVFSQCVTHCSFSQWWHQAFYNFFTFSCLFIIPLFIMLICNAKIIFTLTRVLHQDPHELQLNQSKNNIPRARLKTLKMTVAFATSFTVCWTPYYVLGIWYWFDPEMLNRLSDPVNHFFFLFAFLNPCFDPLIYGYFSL
# In short: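 Intracellular calcium rise is the read-out: engineered human GnRHR HEK293 cells, dye-loaded, are exposed to DMSO-dissolved compounds and fluorescence at Ex/Em 480/540 is tracked for 3 min.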
# [4] = biological target: KiSS-1 receptor (Homo sapiens) (UniProt Q969F8); assay: Human kisspeptin (KISS1R) small molecule agonists, calcium flux assay in KISS1R-HEK293 cells (AID 1920064; active = well fitted curve in the direction sought with a large enough effect in the repeat runs; an effect the other way counts as inactive or inconclusive)
# KiSS-1 receptor (Homo sapiens), sequence (Q969F8 whole entry, looked up): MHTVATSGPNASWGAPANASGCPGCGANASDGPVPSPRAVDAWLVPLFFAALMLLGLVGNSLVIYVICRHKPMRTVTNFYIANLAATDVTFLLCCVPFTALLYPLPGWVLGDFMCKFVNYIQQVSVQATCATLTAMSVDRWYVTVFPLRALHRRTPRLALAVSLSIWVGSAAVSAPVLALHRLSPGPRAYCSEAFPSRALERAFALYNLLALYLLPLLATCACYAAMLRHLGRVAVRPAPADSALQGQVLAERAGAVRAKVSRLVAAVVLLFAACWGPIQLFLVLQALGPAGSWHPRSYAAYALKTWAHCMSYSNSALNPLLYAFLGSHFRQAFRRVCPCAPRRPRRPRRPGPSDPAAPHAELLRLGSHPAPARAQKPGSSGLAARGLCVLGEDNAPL
# In short: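 Concentration-response testing used 15 concentrations in triplicate on human KISS1R-expressing HEK293 cells. Calcium-dependent fluorescence (Ex/Em 480/540) was followed kinetically for 3 min after compound transfer.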
# [5] = G protein-coupled receptor (GPCR) small molecule agonists, calcium flux assay: HEK293 wild type cell line counter screen (AID 1920065)
# In short: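 Fluorescence intensity signals activation. After overnight (18 h) culture and a 1 h calcium dye load at 37 C, compounds are added by pin tool and the plate read at 480/540 nm for 3 min in 1 s steps.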
# [6] = p53 small molecule agonists, cell-based qHTS assay with human liver microsomes (AID 1963577);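 note: p53 response element beta-lactamase reporter cells with liver microsomes plus NADPH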
# In short: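 p53RE-bla cells; 5 h settle, 37 C/5% CO2; cpd + HLM 0.5 mg/mL + NADPH 0.5 mg/mL (final); 16 h 37 C; LiveBLAzer 2 h RT dark; fluorescence readout.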
# [7] = p53 small molecule agonists, cell-based qHTS assay with rat liver microsomes (AID 1963578)
# In short: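 Rat liver microsome activation: microsomes 0.5 mg/mL, NADPH 0.5 mg/mL final; p53RE-bla cells, 16 h 37 C; LiveBLAzer readout, 2 h RT dark.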
# [8] = p53 small molecule agonists, cell-based qHTS assay with human liver microsomes: qHTS cell viability counter screen (AID 1963579); note: nearly all actives have a fitted effect of over 45% in size
# In short: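 Luminescent CellTiter-Glo read-out, 30 min at room temperature, gauged cytotoxicity in p53RE-bla cells exposed 16 h at 37 C to DMSO-dissolved compounds with metabolic activation by human liver microsomes and NADPH, each 0.5 mg/mL final.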
# [9] = p53 small molecule agonists, cell-based qHTS assay with rat liver microsomes: qHTS cell viability counter screen (AID 1963580); note: nearly all actives have a fitted effect of over 45% in size
# In short: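 Counter screen for cytotoxicity under metabolic activation: rat liver microsomes and NADPH, 0.5 mg/mL final each, added with compounds to p53RE-bla HCT-116 cells; 16 h at 37 C, then ATP luminescence read.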
# [10] = p53 small molecule agonists, cell-based qHTS assay: qHTS cell viability counter screen (AID 1963581); note: nearly all actives have a fitted effect of over 45% in size
# In short: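 Luminescence from CellTiter-Glo, reflecting ATP content, serves as the cytotoxicity measure; it is taken after the 2 h reporter substrate step in HCT-116 p53RE-bla cells dosed for 16 h at 37 C.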
# [11] = biological target: 5-hydroxytryptamine receptor 2A (Homo sapiens) (UniProt P28223); assay: 5-hydroxytryptamine receptor 2A (HTR2A) small molecule agonists, cell-based qHTS assay (AID 1963587); note: nearly all actives have a fitted effect of over 30% in size
# 5-hydroxytryptamine receptor 2A (Homo sapiens), sequence (P28223 whole entry, looked up): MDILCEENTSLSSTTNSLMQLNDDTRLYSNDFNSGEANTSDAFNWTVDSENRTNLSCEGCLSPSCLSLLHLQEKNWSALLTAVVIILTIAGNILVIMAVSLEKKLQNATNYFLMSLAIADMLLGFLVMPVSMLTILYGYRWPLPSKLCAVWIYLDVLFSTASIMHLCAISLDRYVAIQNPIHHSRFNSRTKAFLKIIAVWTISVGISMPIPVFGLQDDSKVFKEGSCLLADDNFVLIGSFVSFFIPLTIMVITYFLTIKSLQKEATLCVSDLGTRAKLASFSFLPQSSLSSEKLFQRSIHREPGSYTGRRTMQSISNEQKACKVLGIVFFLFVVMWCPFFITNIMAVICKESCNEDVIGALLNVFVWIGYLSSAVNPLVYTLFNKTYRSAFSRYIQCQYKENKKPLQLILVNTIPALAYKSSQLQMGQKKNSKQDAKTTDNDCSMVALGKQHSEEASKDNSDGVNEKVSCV
# In short: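 HTR2A-CHO cells, plated 18 h at 37 C/5% CO2, dye-loaded 1 h at 37 C; compounds in DMSO added by pin tool (agonist mode). Intracellular calcium flux read as kinetic fluorescence on FDSS over 2 min at 1 s intervals.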
# [12] = biological target: Muscarinic acetylcholine receptor M1 (Homo sapiens) (UniProt P11229); assay: Cholinergic receptor muscarinic 1 (CHRM1) small molecule antagonists, cell-based qHTS assay (AID 1963588); note: nearly all actives have a fitted effect of over 40% in size
# Muscarinic acetylcholine receptor M1 (Homo sapiens), sequence (P11229 whole entry, looked up): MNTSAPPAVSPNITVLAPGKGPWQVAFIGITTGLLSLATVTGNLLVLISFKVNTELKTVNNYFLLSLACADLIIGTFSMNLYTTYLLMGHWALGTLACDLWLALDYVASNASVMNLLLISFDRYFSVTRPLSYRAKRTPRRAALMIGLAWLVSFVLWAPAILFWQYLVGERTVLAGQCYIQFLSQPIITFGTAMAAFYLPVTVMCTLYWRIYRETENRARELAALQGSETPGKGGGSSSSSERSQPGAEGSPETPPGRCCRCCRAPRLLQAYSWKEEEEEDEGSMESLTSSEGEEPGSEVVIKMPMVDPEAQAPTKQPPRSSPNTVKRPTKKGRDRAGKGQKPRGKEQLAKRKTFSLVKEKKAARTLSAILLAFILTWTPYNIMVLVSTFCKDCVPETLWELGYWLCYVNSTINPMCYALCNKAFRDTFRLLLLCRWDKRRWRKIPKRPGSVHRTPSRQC
# In short: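 Compounds were tested at 15 concentrations in three independent runs. Dye-loaded CHRM1-CHO cells were exposed 5 min at room temperature before stimulation by acetylcholine added at 50nM. Intracellular calcium was read kinetically on FDSS for 3 min.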
# [13] = cAMP Responsive Elements (CRE) small molecule agonists, cell-based qHTS assay (AID 1963590)
# In short: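 Compound exposure lasted 3 h at 37 C/5% CO2 in CRE-bla HEK 293T cells grown in assay medium with 10% dialyzed FBS and 25 mM HEPES. Reporter signal came from LiveBLAzer B/G FRET substrate, 2 h, room temperature.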
# [14] = cAMP Responsive Elements (CRE) small molecule antagonists, cell-based qHTS assay (AID 1963591; active = well fitted inhibition curve with a large enough effect in the signal ratio in the repeat runs, not every such curve was filed as active; the % refers to the signal ratio)
# In short: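 Stimulation used NKH477 at a final 0.25 uM for 3 h in compound-treated CRE-bla HEK293T cells, seeded 18 h beforehand. Reporter activity was measured with LiveBLAzer B/G FRET substrate after 2 h at room temperature.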
# [15] = biological target: Beta-2 adrenergic receptor (Homo sapiens) (UniProt P07550); assay: Adrenergic beta2 receptor (ADRB2) small molecule antagonists, cell-based qHTS assay (AID 1963592); note: series mostly up to about 92 µM; nearly all actives have a fitted effect of over 50% in size
# Beta-2 adrenergic receptor (Homo sapiens), sequence (P07550 whole entry, looked up): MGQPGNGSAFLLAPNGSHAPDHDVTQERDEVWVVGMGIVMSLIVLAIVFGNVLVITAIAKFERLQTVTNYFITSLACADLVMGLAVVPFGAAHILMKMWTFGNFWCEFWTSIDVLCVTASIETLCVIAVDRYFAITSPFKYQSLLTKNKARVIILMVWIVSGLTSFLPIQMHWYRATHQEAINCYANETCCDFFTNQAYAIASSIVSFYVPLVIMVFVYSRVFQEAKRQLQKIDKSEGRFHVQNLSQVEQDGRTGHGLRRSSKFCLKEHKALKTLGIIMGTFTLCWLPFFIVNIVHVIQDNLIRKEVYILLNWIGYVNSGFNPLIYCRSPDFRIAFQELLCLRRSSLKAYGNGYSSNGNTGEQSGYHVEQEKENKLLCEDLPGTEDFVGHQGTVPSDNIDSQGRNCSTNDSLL
# In short: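 Assay format: CHO-ADRB2 cells, 18-20hr seeding at 37C/5% CO2, then compound plus 1nM isoproterenol agonist mix for 0.5hr RT. Homogeneous time-resolved fluorescence cAMP detection after 1hr, expressed as 665/615 nm ratio.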
# [16] = biological target: Beta-2 adrenergic receptor (Homo sapiens) (UniProt P07550); assay: Adrenergic beta2 receptor (ADRB2) small molecule agonists, cell-based qHTS assay (AID 1963593);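 note: CHO cells stably overexpressing human ADRB2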
# In short: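 CHO cells stably over-expressing ADRB2 were plated overnight at 37C, then dosed with compounds plus a stimulation mix containing 100uM IBMX and 25uM Ro-20-1724 for 0.5hr at room temperature. cAMP was measured by HTRF competition, 1hr.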
# [17] = biological target: D(2) dopamine receptor (Homo sapiens) (UniProt P14416); assay: Dopamine D2 receptor (DRD2) small molecule agonists, cell-based qHTS assay (AID 1963594); note: nearly all actives have a fitted effect of over 35% in size
# D(2) dopamine receptor (Homo sapiens), sequence (P14416 whole entry, looked up): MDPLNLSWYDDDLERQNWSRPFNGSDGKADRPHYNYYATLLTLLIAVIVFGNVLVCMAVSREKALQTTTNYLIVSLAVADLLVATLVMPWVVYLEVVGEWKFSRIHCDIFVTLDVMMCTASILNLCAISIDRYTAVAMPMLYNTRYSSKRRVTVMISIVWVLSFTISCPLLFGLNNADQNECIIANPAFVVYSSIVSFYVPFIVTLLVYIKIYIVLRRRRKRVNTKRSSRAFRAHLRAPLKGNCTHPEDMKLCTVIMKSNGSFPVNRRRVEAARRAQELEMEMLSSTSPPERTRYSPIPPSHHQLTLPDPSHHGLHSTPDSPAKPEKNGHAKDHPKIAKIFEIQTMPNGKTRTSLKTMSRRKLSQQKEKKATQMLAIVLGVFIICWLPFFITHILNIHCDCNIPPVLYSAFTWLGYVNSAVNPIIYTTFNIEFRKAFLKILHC
# In short: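 HEK293 cells stably expressing DRD2 were cultured 24 h at 37 C, then given Ro20-1724 (0.1 mM final) and compounds for 10 min at room temperature. NKH477 (200nM) was then added for 30 min. cAMP was read by HTRF.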
# [18] = biological target: D(2) dopamine receptor (Homo sapiens) (UniProt P14416); assay: Dopamine D2 receptor (DRD2) small molecule antagonists, cell-based qHTS assay (AID 1963595; active = well fitted inhibition curve with a large enough effect in the signal ratio in the repeat runs, with a control signal flat; the % refers to the signal ratio)
# In short: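 HEK293 cells stably expressing DRD2, preincubated with 0.1 mM Ro20-1724 and compounds 10 min, were stimulated with 200 nM NKH477 plus 12 nM quinpirole for 30 min at room temperature; cAMP measured by HTRF (665/620 nm).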
# [19] = biological target: Muscarinic acetylcholine receptor M1 (Homo sapiens) (UniProt P11229); assay: Cholinergic receptor muscarinic 1 (CHRM1) small molecule agonists, cell-based qHTS assay (AID 1963589); note: nearly all actives have a fitted effect of over 35% in size
# In short: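 Fluorescent calcium dye reports M1 activation in stably transfected CHO cells. Compounds, 15 concentrations, added after 1 h dye loading at 37 C; kinetic reading at 1 sec intervals.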
# [20] = biological target: 5-hydroxytryptamine receptor 2A (Homo sapiens) (UniProt P28223); assay: 5-hydroxytryptamine receptor 2A (HTR2A) small molecule antagonists, cell-based qHTS assay (AID 1963586); note: nearly all actives have a fitted effect of over 45% in size
# In short: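 CHO cells stably expressing human HTR2A were plated for 18 h at 37 C, then loaded with calcium dye for 1 h. Compounds were preincubated 5 min at room temperature before DOI (4 nM solution) was added. Kinetic fluorescence was read for 3 min.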
SMILES,Potency [1],Potency [2],Potency [3],Potency [4],Potency [5],Potency [6],Potency [7],Potency [8],Potency [9],Potency [10],Potency [11],Potency [12],Potency [13],Potency [14],Potency [15],Potency [16],Potency [17],Potency [18],Potency [19],Potency [20]
CC(CCO)CCc1ccccc1 (centres undefined),inactive,inactive,inactive,inactive,inactive,inactive,inactive,inactive,inactive,inactive,inactive,inactive,inactive,inactive,inactive,inactive,inactive,inactive,,
CCC(C)C1N=C(C)C(C)S1 (centres undefined),inactive,inactive,inactive,inactive,inactive,inactive,inactive,inactive,inactive,inactive,inactive,inactive,inactive,inactive,inactive,,inactive,inactive,inactive,
CC(CO)CO,inactive,inactive,inactive,inactive,inactive,inactive,inactive,inactive,inactive,inactive,inactive,,inactive,inactive,inactive,inactive,,inactive,inactive,
O=c1[nH]c(=O)n([C@H]2CCCO2)cc1F,inactive,inactive,inactive,inactive,inactive,inactive,inactive,inactive,inactive,inactive,,,inactive,inactive,inactive,,inactive,inactive,,
CCCCCCCCCCCCCCCC,inactive,inactive,inactive,inactive,inactive,inactive,inactive,inactive,inactive,inactive,inactive,inactive,inactive,inactive,inactive,,,inactive,inactive,inactive
OCc1ccccc1O,inactive,inactive,inactive,inactive,inactive,inactive,inactive,inactive,inactive,inactive,inactive,inactive,inactive,inactive,inactive,inactive,inactive,inactive,inactive,inactive
C1=C\CC/C=C\CC/C=C\CC/1,inactive,inactive,inactive,inactive,inactive,inactive,inactive,inactive,inactive,inactive,inactive,inactive,inactive,inactive,inactive,inactive,,inactive,inactive,inactive
COCCCOc1ccnc(CS(=O)c2nc3ccccc3[nH]2)c1C (centres undefined),inactive,30.5 µM (active),inactive,inactive,inactive,inactive,inactive,inactive,inactive,inactive,,,inactive,inactive,inactive,inactive,inactive,inactive,,
CCCCCC1CCC(=O)O1 (centres undefined),inactive,inactive,inactive,inactive,inactive,inactive,inactive,inactive,inactive,inactive,inactive,inactive,inactive,inactive,inactive,,inactive,inactive,,
C1COCCO1,inactive,inactive,inactive,inactive,inactive,inactive,inactive,inactive,inactive,inactive,inactive,inactive,inactive,inactive,inactive,,inactive,inactive,inactive,inactive
CC(C)Oc1ccc2c(=O)c(-c3ccccc3)coc2c1,inactive,376 nM (active) and 266 nM (active),inactive,inactive,inactive,inactive,inactive,inactive,inactive,inactive,,,inactive,inactive,inactive,inactive,,inactive,,
CCCCOCCCC,inactive,inactive,inactive,inactive,inactive,inactive,inactive,inactive,inactive,inactive,inactive,,inactive,inactive,inactive,inactive,inactive,inactive,inactive,
CCCCCC(=O)CC,inactive,inactive,inactive,inactive,inactive,inactive,inactive,inactive,inactive,inactive,inactive,inactive,inactive,inactive,inactive,inactive,inactive,inactive,inactive,inactive
CCCCCc1cccc(=O)o1,inactive,inactive,inactive,inactive,inactive,inactive,inactive,inactive,inactive,inactive,inactive,inactive,inactive,inactive,inactive,,inactive,inactive,inactive,inactive
CCOC(=O)NCCC[Si](OCC)(OCC)OCC,inactive,inactive,inactive,inactive,inactive,inactive,inactive,inactive,inactive,inactive,inactive,inactive,inactive,inactive,inactive,inactive,inactive,inactive,inactive,inactive
